Experimental data taken from PubChem BioAssay (Tox21).
A number with no mark means an inactive call. Results filed as inconclusive are left out. Entries that show only a call come without a potency. Activity calls are given as the source filed them. Unless noted, the call rests on the fitted dose curve; in most records, active means well fitted curve in the direction sought with a large enough effect in the repeat runs; inconclusive means weak or mixed curves; inactive means no such curve, though single readings can be large; an effect the other way counts as inactive or inconclusive.

Assays:
[1] = qHTS assay for small molecule agonists of the p53 signaling pathway (AID 651631; calls by dose curve; further: nearly all actives have a fitted effect of over 15% in size)
How it was run: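 Stably transfected HCT-116 cells (beta-lactamase behind p53 response elements) get compounds after a 5 h settling period; 16 h later at 37 °C, FRET substrate is loaded and fluorescence read after 2 h.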

[2] = qHTS assay for small molecules that induce genotoxicity in human embryonic kidney cells expressing luciferase-tagged ATAD5 (AID 651632); further: nearly all actives have a fitted effect of over 15% in size
How it was run: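 Luminescent reporter readout, HEK293T ATAD5-luc line: 16 hr drug exposure (37C, 5% CO2) followed by Amplite, 30 min RT.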

[3] = qHTS assay for small molecule agonists of the p53 signaling pathway - cell viability (AID 651633; calls by dose curve;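 further: p53RE-bla HCT reporter cells with a stable beta-lactamase p53 reporter; series mostly up to about 83 µM; nearly all actives have a fitted effect of over 30% in size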)
How it was run: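 p53RE-bla cells were treated with compound for 16 hours at 37 C. Cytotoxicity was then measured as CellTiter-Glo luminescence after 30 min at room temperature.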

[4] = qHTS assay for small molecules that induce genotoxicity in human embryonic kidney cells expressing luciferase-tagged ATAD5 - cell viability (AID 651634; calls by dose curve; further: nearly all actives have a fitted effect of over 25% in size)
How it was run: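 Viability read: CellTiter-Fluor fluorescence, 30 min at 37C. Cells: HEK293T, luciferase-tagged ATAD5. Exposure: 15.5 hr, 37C, 5% CO2, compound or DMSO vehicle.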

[5] = qHTS assay for small molecule disruptors of the mitochondrial membrane potential - cell viability (AID 720634; calls by dose curve;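 further: human HepG2 liver cancer cells; series mostly up to about 83 µM; nearly all actives have a fitted effect of over 20% in size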)
How it was run: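 HepG2, 1 hr compound, 37 C. ATP luminescence via CellTiter-Glo, 30 min RT, same well as m-MPI.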

[6] = qHTS assay for small molecule disruptors of the mitochondrial membrane potential (AID 720635); further: potency means the concentration at half of the fitted maximal effect
How it was run: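 HepG2 cells exposed to compound 1 hr at 37C, then Mito-MPS dye 30 min. Ratio read of aggregate (540/590 nm) versus monomer (490/535 nm) fluorescence.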

[7] = qHTS assay to test for compound auto fluorescence at 590 nm (red) in HepG2 cells (AID 720674)
How it was run: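 HepG2 cells, 2,000 per well in MEM with 10% FBS, attached overnight at 37 C, then got 23 nL compound or DMSO. After 1 hr at 37 C, 5% CO2, red fluorescence was read at 540/590 nm against Rose Bengal sodium as reference.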

[8] = qHTS assay to test for compound auto fluorescence at 535 nm (green) in HepG2 cells (AID 720675)
[9] = qHTS assay to test for compound auto fluorescence at 460 nm (blue) in HEK293 cells (AID 720678)
How it was run: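 HEK293 cells (2,000 per well, medium with 10% dialyzed FBS) attached for 4-5 hr at 37C, then received compound and stood overnight at 37C, 5% CO2. Blue fluorescence was read at Ex/Em 405/460 nm and expressed relative to triamterene.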

[10] = qHTS assay to test for compound auto fluorescence at 590 nm (red) in HEK293 cells (AID 720679)
How it was run: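 HEK293 cells (2,000/well, medium with 10% dialyzed FBS) attached for 4-5 hr at 37C, received 23 nL compound and were incubated overnight at 37C, 5% CO2. Red fluorescence was then read at 540/590nm Ex/Em, referenced to Rose Bengal sodium.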

Row | Structure (SMILES) | Potency [1] | Potency [2] | Potency [3] | Potency [4] | Potency [5] | Potency [6] | outcome [7] | outcome [8] | outcome [9] | outcome [10] | fluorescence, relative to Rose Bengal [7] | fluorescence, % of fluorescein control [8] | fluorescence, % of triamterene [9]
1 | Nc1cccc(S(=O)(=O)O)c1 | inactive | inactive | inactive | inactive | inactive | 0.0972 µM (active) | inactive | inactive | inactive | inactive | – | – | –
2 | CC1(C)O[C@@H]2C[C@H]3[C@@H]4CCC5=CC(=O)CC[C@]5(C)[C@@]4(F)[C@@H](O)C[C@]3(C)[C@]2(C(=O)CCl)O1 | inactive | inactive | inactive | inactive | inactive | 8.04 µM (active) | – | – | – | – | -0.0973% [at 18.6 µM] | -0.093% [at 18.6 µM] | -0.0183% [at 18.6 µM]
3 | CCCc1c2oc(C(=O)O)cc(=O)c2cc2c(=O)cc(C(=O)O)n(CC)c12 | inactive | inactive | inactive | inactive | inactive | inactive | inactive | inactive | inactive | inactive | – | – | –
4 | C[C@@H]1CN(c2c(F)c(N)c3c(=O)c(C(=O)O)cn(C4CC4)c3c2F)C[C@H](C)N1 | inactive | inactive | inactive | inactive | inactive | inactive | inactive | inactive | inactive | inactive | – | – | –
5 | CC(C)CCCCCCc1ccc(OCCOCCO)cc1 | inactive | inactive | inactive | inactive | inactive | inactive | inactive | inactive | inactive | inactive | – | – | –
6 | C=Cc1ccccc1 | inactive | inactive | inactive | inactive | inactive | inactive | inactive | inactive | inactive | inactive | – | – | –
7 | CCCOCCC | inactive | inactive | inactive | inactive | inactive | inactive | inactive | inactive | inactive | inactive | – | – | –
8 | CC(C)=CCC[C@](C)(O)[C@@H]1CC=C(C)CC1 | inactive | inactive | inactive | inactive | inactive | 30.6 µM (active) | inactive | inactive | inactive | inactive | – | – | –
9 | CCN(O)CC | inactive | inactive | inactive | inactive | inactive | inactive | inactive | inactive | inactive | – | – | – | –
10 | CCCC1CCC(=O)O1 (stereo not drawn) | inactive | inactive | inactive | inactive | inactive | inactive | inactive | inactive | inactive | inactive | – | – | –
11 | CC(C)C1=CC2=CC[C@@H]3[C@](C)(CCC[C@@]3(C)C(=O)O)[C@H]2CC1 | inactive | inactive | inactive | inactive | inactive | inactive | inactive | inactive | inactive | inactive | – | – | –
12 | CCC(=O)Nc1ccc(O)cc1 | inactive | inactive | inactive | inactive | inactive | inactive | inactive | inactive | inactive | inactive | – | – | –
13 | CC(C)CC(=O)OCc1ccccc1 | inactive | inactive | inactive | inactive | inactive | inactive | inactive | inactive | inactive | inactive | – | – | –
14 | COc1cc(C)ccc1C(C)C | inactive | inactive | inactive | inactive | inactive | inactive | inactive | inactive | inactive | – | – | – | –
15 | CC1=C(O)C(=O)OC1C (stereo not drawn) | inactive | inactive | inactive | inactive | inactive | inactive | inactive | inactive | inactive | inactive | – | – | –
16 | CC(=O)OC(C)OC(C)=O | inactive | inactive | inactive | inactive | inactive | inactive | inactive | inactive | inactive | – | – | – | –
17 | OCCN(CCO)CCN(CCO)CCO | inactive | inactive | inactive | inactive | inactive | inactive | inactive | inactive | inactive | – | – | – | –
18 | CN1CCN(c2c(F)cc3c(=O)c(C(=O)O)cn4c3c2SCC4)CC1 | inactive | inactive | inactive | inactive | inactive | inactive | inactive | inactive | inactive | inactive | – | – | –
19 | C1CSCCS1 | inactive | inactive | inactive | inactive | inactive | inactive | inactive | inactive | inactive | inactive | – | – | –
20 | FC(F)(F)c1ccccc1 | inactive | inactive | inactive | inactive | inactive | inactive | inactive | inactive | inactive | inactive | – | – | –
21 | O=C1CCC(C2CCCCC2)CC1 | inactive | inactive | inactive | inactive | inactive | inactive | inactive | inactive | inactive | – | – | – | –
22 | CO[C@@]1(NC(=O)CSCC#N)C(=O)N2C(C(=O)O)=C(CSc3nnnn3C)CS[C@@H]21 | inactive | inactive | inactive | inactive | inactive | inactive | inactive | inactive | inactive | – | – | – | –
